High-throughput results (PubChem BioAssay)
In the library only some 3.5% were active in any assay of this set; here they are far more common.
MITF inh = MITF inhibitors, primary screen, biochemical, AlphaScreen, human; AID 1259374, 2018; 0.91% of 650,000 active; inhibition, % at 2.6 µM; Microphthalmia-associated transcription factor (Homo sapiens), O75030; AlphaScreen MITF homodimerization, bead proximity signal; in the data active = inhibition above about 50%;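 note: 0% = vehicle wells with protein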
FBW7 act = FBW7 E3 ligase activators, primary screen, biochemical, AlphaScreen, human; AlphaScreen FBW7–phospho-cyclin E peptide binding, activator screen; normalized activity (activation), % at 26.1 µM; F-box/WD repeat-containing protein 7 (Homo sapiens), Q969H0; AID 1259310, 2017; 0.13% of 650,000 active; in the data active = normalized activity above about 1.9%;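 note: purified mutant Fbw7 with reduced substrate affinity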
TEAD-YAP block = TEAD-YAP interaction inhibition, primary screen, TEAD-YAP interaction inhibitor project, luminescence, HEK-TIYL cells; TEAD-Gal4/YAP UAS-luciferase luminescence; AID 1259422, 2018; inhibition, % at 9.12 µM; 1.4% of 640,000 active; in the data active = inhibition above about 32%;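 note: 0% = median of test compound wells and 100% = reference inhibitor wells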
GPR151 ag = activators of human GPR151, primary screen, cell-based, PathHunter beta-arrestin, luminescence | G-protein coupled receptor 151 (Homo sapiens), Q8TDV0 | PathHunter beta-arrestin GPR151 cells | activation, % at 11.2 µM | 1% of 650,000 active; in the data active = activation above about 4.9%;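 note: 0% = median of compound wells and 100% = cells with positive control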
Target sequence (Q8TDV0 whole entry, looked up): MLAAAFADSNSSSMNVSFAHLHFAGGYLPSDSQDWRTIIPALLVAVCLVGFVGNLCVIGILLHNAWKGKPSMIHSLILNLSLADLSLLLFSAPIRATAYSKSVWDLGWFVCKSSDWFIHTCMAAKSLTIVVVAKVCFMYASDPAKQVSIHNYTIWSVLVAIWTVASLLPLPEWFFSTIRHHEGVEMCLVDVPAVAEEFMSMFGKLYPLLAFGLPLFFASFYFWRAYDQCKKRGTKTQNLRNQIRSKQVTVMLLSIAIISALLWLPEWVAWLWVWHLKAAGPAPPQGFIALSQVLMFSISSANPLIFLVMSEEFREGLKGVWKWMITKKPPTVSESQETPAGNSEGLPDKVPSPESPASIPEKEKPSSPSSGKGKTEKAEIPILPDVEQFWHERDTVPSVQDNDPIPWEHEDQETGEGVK
* marks the source's active call; other numbers are inactive results.

SMILES	MITF inh	FBW7 act	TEAD-YAP block	GPR151 ag
Cc1ccc(-n2c(O)c(/C=C3\C=CC=N3)c(=O)[nH]c2=S)cc1	-4	0	-15	-1
COc1ccc(-c2noc(-c3ccco3)n2)cc1	-10	0	60*	-10
CCOC(CNC(=O)CCNS(=O)(=O)c1ccc(OC)cc1)OCC	2	0	6	0
CSc1cccc2sc(N3CCN(C(=O)c4cc(-c5ccccc5)on4)CC3)nc12	5	0	12	1
COc1cc(C2C(C(=O)N3CCOCC3)=C(C)NC3=C2C(=O)CC(C)(C)C3)cc([N+](=O)[O-])c1O (centres undefined)	3	0	5	1
CN(C)c1ccc(Nc2c([N+](=O)[O-])c(=O)oc3ccccc23)cc1	4	0	53*	1
Cc1cc(I)cc2c1NC(C(=O)O)C1CC=CC21 (centres undefined)	50	0	8	2
Cc1ccc(C2=NC(CC(C)C)NC(c3ccccc3O)C2)cc1 (centres undefined)	1	0	-38	0
CC1=CC(C)(C)N(C(=O)c2ccc(NS(C)(=O)=O)cc2)c2ccc(C)cc21	2	0	59*	1
Nc1nnc(SCC(=O)NCCCCNC(=O)CSc2nnc(N)s2)s1	-1	0	-2	1
C=CCN1C(=O)C(=O)c2cc(Br)ccc21	16	0	62*	0
Cc1cccc(-n2ncc3c(NC4CCCCC4)ncnc32)c1	-6	0	53*	2
Cc1cc(C)n(C(=C(/C(Cl)=C(/Cl)Br)[N+](=O)[O-])n2nc(C)cc2C)n1	14	0	42*	0
OCC1CCCN1c1nc(NC2CC2)c2ncn(-c3ccsc3)c2n1 (centres undefined)	4	0	1	2
CC(C(=O)Nc1ccc(Cl)cc1Cl)N1C(=O)c2ccccc2C1=O (centres undefined)	1	0	7	1
CC[C@H]1CN2CCc3cc(OC)c(OC)cc3C2C[C@@H]1CC1NCCc2cc(OC)c(OC)cc21 (some centres undefined)	1	0	95*	2
CCCOc1ccccc1OCCN1CCN(C)CC1	4	0	4	0
O=C(NC1CC1)c1ccc2cncc(-c3ccsc3)c2n1	11	0	71*	-2
CC1=NN(c2ccccc2)C(=O)C1C(=O)c1ccc(Br)cc1 (centres undefined)	1	0	37*	-1
O=C(c1ccc(N2CCC(NC3C4CC5CC3CC(O)(C5)C4)CC2)cc1)N1CCOCC1 (centres undefined)	3	0	-11	-1
CCN(CC)C(=O)C1CCCN(c2nc(NCCN3CCOCC3)c3ncn(-c4ccsc4)c3n2)C1 (centres undefined)	12	0	36*	1
CNC(=O)CN(c1ccc2c(c1)OCO2)S(C)(=O)=O	2	0	7	-1
CCn1cccc/c1=N\c1cccc[n+]1CC	1	0	50*	2
CC(C)n1cnc2c(NCc3nc4ccccc4[nH]3)nc(Nc3ncccn3)nc21	-14	0	66*	-1
CCOc1ccc(S(=O)(=O)Nc2cc(C)ccc2OC)cc1	7	1	53*	1
SMILES	MITF inh	FBW7 act	TEAD-YAP block	GPR151 ag
CC1CCCCC12NC(=O)N(Cc1ccccc1C#N)C2=O (centres undefined)	9	0	15	-1
CCOc1ccc(NC(=O)c2ncn[nH]2)cc1	0	0	39*	0
COc1ccc2nc(C)cc(Nc3ccc(Oc4ccc(Cl)cc4)c(Cl)c3)c2c1	0	0	44*	0
Clc1ccc(COc2ccccc2CNn2cnnc2)cc1	7	0	5	0
CCN(CC)CCCN1C(=O)c2oc3ccc(C)cc3c(=O)c2C1c1ccc(OC)cc1 (centres undefined)	-2	0	-47	-1
O=C(Nc1ccc2c(c1)C(=O)NCCO2)c1ccccc1Cl	-1	0	-10	1
CNC(=O)c1ccccc1Nc1cc(NCc2ccccc2)ncc1C(F)(F)F	18	0	22	1
CCC(C)N(CC(=O)Nc1cccc(C)c1C)C(=O)CCl (centres undefined)	-14	0	69*	0
O=C1/C(=C/c2cccnc2)CCC/C1=C\c1cccnc1	-17	0	87*	0
Cc1cccc(-c2nsc(SCC(=O)c3ccccc3)n2)c1	0	0	-30	-1
Cc1cc(=O)[nH]c(SCC(=O)Nc2ccc(Br)cn2)n1	13	0	-2	-1
CCc1ccccc1Nc1nc(N)nc(CCl)n1	13	0	45*	1
c1ccc(-c2ccccc2OCCCCN2CCNCC2)cc1	49	-1	-3	-2
CC(C)n1cnc2c(NC3CCN(Cc4ccccc4)CC3)nc(-c3cccc(N)c3)nc21	11	0	90*	2
CC(=O)Nc1ccc(Nc2nc(Nc3ccc(-n4ccnc4)cc3)nc3c2ncn3-c2ccccc2)cc1	10	0	52*	2
O=C(NCCCc1ccccc1)C1CCN(C(=O)c2n[nH]c3ccccc23)CC1	-8	0	10	1
Cc1c(CCC#N)c(NCCN(C)C)n2c(nc3ccccc32)c1C#N	0	0	-5	-1
CC(=O)NC(c1ccc(Cl)cc1Cl)c1ccc2cccnc2c1O (centres undefined)	42	-1	89*	3
CCOC(=O)c1[nH]c(C)c(C(=O)N2CCc3ccccc32)c1C	-4	0	49*	0
COc1ccccc1N1CCN(Cc2cc(COCc3ccccc3)c3cccnc3c2O)CC1	49	-1	74*	0
CC1(C)Cc2ccccc2-c2[nH][nH]c(=O)c21	16	0	37*	-1
Cc1ccc(-c2cccc3ccc(N4CCN(c5c(NC6CC6)c(=O)c5=O)CC4)nc23)cc1	18	1	13	0
O=C(Nc1nc2ccccc2[nH]1)c1ccc([N+](=O)[O-])cc1Cl	3	0	18	-6
O=C(O)CCc1ccc(-c2cnn3c(NCc4ccccn4)ccnc23)cc1	24	-1	14	-1
OCCNc1nc(Nc2ccc(-n3ccnc3)cc2)nc2c1ncn2-c1ccccc1	8	0	42*	0
Cc1c(C=O)c2cc([N+](=O)[O-])ccc2n1C	-17	0	2	1
